# Results: PubChem BioAssay
# Inconclusive results are not listed. The source made the active and inactive calls.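 Rule for the calls, unless noted: active = normalized viability below 100% at a tested concentration; inactive = the rest.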
# Assays:
# [1] = viability loss in pontine glioma line – cell-based, SU-DIPG-XXV, MIPE5.0, CellTiter-Glo, qHTS, dose response (AID 1347065; cut-off not given, nearly all actives have AC50 up to about 26 µM;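 note: cells exposed to compound for 48 hours before ATP readout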); conditions: CellTiter-Glo ATP luminescence
# [2] = JHH-DIPG-1 glioma cell viability, MIPE5.0 library, CellTiter-Glo luminescence, qHTS (AID 1347067; cut-off not given, nearly all actives have AC50 up to about 26 µM;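 note: cells exposed to compound for 48 hours before readout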); conditions: JHH-DIPG-1 glioma viability, CellTiter-Glo ATP luminescence
# [3] = SU-DIPG-XXV glioma cell viability, MIPE5.0 library, qHTS (AID 1347068; cut-off not given, nearly all actives have IC50 up to about 30 µM)
# [4] = growth inhibition of DIPG glioma cells, dose response, cell-based, SU-DIPG-XVII, MIPE5.0, CellTiter-Glo, qHTS (AID 1347060; cut-off not given, nearly all actives have AC50 up to about 26 µM;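 for AC50: cells exposed to compound for 48 hours before viability readout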); conditions: SU-DIPG-XVII viability, CellTiter-Glo ATP luminescence
# [5] = LFS_MB_P medulloblastoma growth inhibition, cell-based, chromothripsis tumors, cisplatin or BGB combos (AID 1671449; in the data active = inhibition above about 80%;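 note: cells exposed for 96 hours; 0% = vehicle DMSO and 100% = killing by high DMSO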); conditions: LFS_MB_P medulloblastoma cells
# [6] = HDN33 neuroblastoma growth inhibition, cell-based, chromothripsis tumors, cisplatin or BGB combos (AID 1671450; in the data active = inhibition above about 80%;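 note: cells exposed to compound for four days; 0% = vehicle DMSO and 100% = cell killing by high DMSO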); conditions: HDN33 neuroblastoma cells, stronger effect = higher value
# [7] = ICB984 medulloblastoma cell growth inhibition, synergistic combos for chromothripsis tumors, cisplatin or BGB combos (AID 1671451; call rule not given here;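 note: cells exposed for 96 hours before readout; 0% = vehicle DMSO and 100% = killing by high DMSO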); conditions: ICB984 medulloblastoma cells, drug combinations, stronger effect = higher value
# [8] = LFS_MB_1R medulloblastoma cell growth inhibition, synergistic combos for chromothripsis tumors, cisplatin or BGB combos (AID 1671452; in the data active = inhibition above about 80%;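 note: cells exposed for 96 hours before readout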); conditions: LFS_MB_1R medulloblastoma cells, stronger effect = higher value
# [9] = HTB85 osteosarcoma cell growth inhibition, synergistic combos for chromothripsis tumors, BGB or cisplatin IC20 combos (AID 1671453; in the data active = inhibition above about 80%;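 note: cells exposed for 96 hours before readout; 0% = vehicle DMSO and 100% = high DMSO killing control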); conditions: HTB85 osteosarcoma cells, drug combinations, stronger effect = higher value
# [10] = CRL2098 osteosarcoma cell growth inhibition, synergistic combos for chromothripsis tumors, BGB or cisplatin IC20 combos (AID 1671454; in the data active = inhibition above about 80%;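 note: cells exposed for 96 h before readout; 0% = vehicle DMSO and 100% = killing by high DMSO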); conditions: CRL2098 osteosarcoma cells, drug combinations, stronger effect = higher value
# [11] = HD-MB03 medulloblastoma cell growth inhibition, synergistic combos for chromothripsis tumors, BGB or cisplatin IC20 combos (AID 1671455; in the data active = inhibition above about 83%;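 note: 0% = vehicle DMSO and 100% = high DMSO as cytotoxic control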); conditions: HD-MB03 medulloblastoma cells, stronger effect = higher value
# [12] = UWB1.289 ovarian carcinoma cell growth inhibition, synergistic combos for chromothripsis tumors, BGB or cisplatin combos (AID 1671456; in the data active = inhibition above about 80%;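 note: cells exposed to compound for four days; 0% = vehicle DMSO and 100% = killing by high DMSO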); conditions: UWB1.289 ovarian carcinoma cells, stronger effect = higher value
# [13] = LFS_MB_2R medulloblastoma cell growth inhibition, synergistic combos for chromothripsis tumors, cisplatin combos (AID 1671457; in the data active = inhibition above about 80%;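 note: cells exposed to compound for four days before readout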); conditions: LFS_MB_2R medulloblastoma cells, stronger effect = higher value
# [14] = MDA-MB-436 breast carcinoma cell growth inhibition, synergistic combos for chromothripsis tumors, BGB or cisplatin combos (AID 1671458; call rule not given here;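 note: cells exposed for 96 hours; 0% = vehicle DMSO and 100% = killing by high DMSO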); conditions: MDA-MB-436 breast carcinoma growth inhibition, drug combinations, stronger effect = higher value
# [15] = UWB1.289_BRCA1 ovarian cancer growth, cell-based, BGB or cisplatin combinations (AID 1671459; in the data active = inhibition above about 80%); conditions: UWB1.289 BRCA1 ovarian carcinoma, drug combinations, stronger effect = higher value
# [16] = human astrocyte viability loss, single and combined drugs, cytotoxicity control for chromothriptic childhood tumor combination screen, cell-based, BGB or cisplatin IC20 combos (AID 1671460; in the data active = inhibition above about 80%;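 note: cells exposed to compounds for 96 hours before viability readout; 0% = vehicle and 100% = killing control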); conditions: Human astrocytes, drug combinations, stronger effect = higher value
# [17] = growth inhibition of BT084 medulloblastoma cells, cell-based, ICGC_MB145, cisplatin and BGB IC40 combos (AID 1671461; in the data active = inhibition above about 80%;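 note: cells exposed to drugs for 96 hours; 0% = vehicle DMSO and 100% = high DMSO full killing control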); conditions: drug combinations, stronger effect = higher value
# [18] = growth inhibition of RCMB18 medulloblastoma cells, cell-based, cisplatin and BGB IC40 combos (AID 1671462; in the data active = inhibition above about 80%;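 note: cells exposed to compound for four days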); conditions: stronger effect = higher value
# [19] = growth inhibition of CRL1545 osteosarcoma cells, cell-based, cisplatin and BGB IC20 combos (AID 1671464; in the data active = inhibition above about 80%;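 note: cells exposed to compound for 96 hours before readout; 0% = vehicle DMSO and 100% = high DMSO killing control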); conditions: stronger effect = higher value
# [20] = ovarian cancer cell viability with rucaparib, profiling panel, oncology-focused library, rucaparib conditional (AID 1508598); conditions: patient-derived ovarian cancer cells, CellTiter-Glo viability, 144 h, stronger effect = lower value
# [21] = measured here: combination with BGB IC40, at 0.05 µM
# [22] = measured here: with BGB IC20 combination, at 0.5 µM
# [23] = measured here: with cisplatin IC20 combination, at 0.5 µM
# [24] = measured here: combination with cisplatin, at 0.5 µM
# [25] = measured here: combination with cisplatin, at 5 µM
structure (smiles),measurement,setting,value
O=C(O)C[C@H](O)C[C@H](O)/C=C/c1c(C2CC2)nc2ccccc2c1-c1ccc(F)cc1,AC50,[1],9.34 µM (active)
same,AC50,[2],9.34 µM (active)
same,outcome,[3],inactive
Nc1ccn([C@@H]2CS[C@H](CO)O2)c(=O)n1,outcome,[4],inactive
same,outcome,[1],inactive
same,outcome,[2],inactive
same,outcome,[3],inactive
NC(=O)c1ncn(C2OC(CO)C(O)C2O)n1 (centres undefined),inhibition,"[5]; at 0.5 µM, stronger effect = higher value",-16.1% (inactive)
same,inhibition,"[5]; measured here: combination with BGB IC20, at 0.005 µM",-16.5%
same,inhibition,"[5]; measured here: combination with BGB IC40, at 0.005 µM",25.4%
same,inhibition,[5]; [21],-2.38%
same,inhibition,"[5]; measured here: combination with cisplatin, at 0.5 µM, stronger effect = higher value",-6.01%
same,inhibition,"[5]; measured here: combination with cisplatin, at 5 µM, stronger effect = higher value",-20.9%
same,inhibition,"[6]; BGB combo, at 5 µM",31.2%
same,inhibition,[6]; at 0.5 µM,2.73% (inactive)
same,inhibition,"[6]; cisplatin combo, at 5 µM",-8.56%
same,inhibition,[6]; [22],6.96%
same,inhibition,[6]; [23],2.48%
same,inhibition,"[6]; single agent, at 5 µM",14%
same,inhibition,"[7]; BGB IC20 combo, at 0.005 µM",3.66%
same,inhibition,"[7]; BGB IC40 combo, at 0.005 µM",-0.335%
same,inhibition,"[7]; BGB IC40 combo, at 0.05 µM",6.2%
same,inhibition,[7]; at 0.5 µM,-10.2% (inactive)
same,inhibition,"[7]; cisplatin combo, at 0.05 µM",6.2%
same,inhibition,"[7]; cisplatin combo, at 0.5 µM",-6.29%
same,inhibition,"[7]; cisplatin combo, at 5 µM",-17.4%
same,inhibition,"[7]; measured here: 5 uM single agent, at 5 µM",-2.81%
same,inhibition,[8]; at 0.5 µM,-9.72% (inactive)
same,inhibition,[8]; [21],-31.9%
same,inhibition,[8]; [24],21.6%
same,inhibition,[8]; [25],-1.97%
same,inhibition,[9]; at 0.5 µM,4.41% (inactive)
same,inhibition,"[9]; measured here: with BGB IC20, at 0.5 µM",-12.9%
same,inhibition,"[9]; measured here: with BGB IC20, at 5 µM",10.8%
same,inhibition,"[9]; measured here: with cisplatin IC20, at 0.5 µM",14.3%
same,inhibition,"[9]; measured here: with cisplatin IC20, at 5 µM",0.254%
same,inhibition,"[9]; single agent, at 5 µM",2.26%
same,inhibition,[10]; at 0.5 µM,-9.01% (inactive)
same,inhibition,"[10]; measured here: combination with BGB at IC20, at 0.5 µM",-25.7%
same,inhibition,"[10]; measured here: combination with cisplatin at IC20, at 0.5 µM",-6.71%
same,inhibition,[11]; at 0.5 µM,-4.13% (inactive)
same,inhibition,"[11]; measured here: combo with BGB at IC20, at 0.5 µM",-1.27%
same,inhibition,"[11]; measured here: combo with cisplatin at IC20, at 0.5 µM",-10.7%
same,inhibition,[12]; at 0.5 µM,3.07% (inactive)
same,inhibition,"[12]; measured here: inhibition with BGB combination, at 0.05 µM",9.47%
same,inhibition,"[12]; measured here: inhibition with cisplatin combination, at 0.05 µM",-5.32%
same,inhibition,[13]; at 0.5 µM,1.38% (inactive)
same,inhibition,[13]; [24],-4.76%
same,inhibition,[13]; [25],3.14%
same,inhibition,[14]; at 0.5 µM,-5.54% (inactive)
same,inhibition,"[14]; measured here: BGB combination, at 0.5 µM",2.04%
same,inhibition,"[14]; measured here: BGB combination, at 5 µM",-7.02%
same,inhibition,"[14]; measured here: cisplatin combination, at 0.5 µM",-11.9%
same,inhibition,"[14]; measured here: cisplatin combination, at 5 µM",6.23%
same,inhibition,"[15]; BGB combination, concentration series, at 5 µM",5.54%
same,inhibition,[15]; at 0.5 µM,1.33% (inactive)
same,inhibition,"[15]; cisplatin combination, concentration series, at 5 µM",1.04%
same,inhibition,[16]; at 0.5 µM,-5.97% (inactive)
same,inhibition,"[16]; measured here: combo with BGB IC20, at 0.5 µM",-5.76%
same,inhibition,"[16]; measured here: combo with cisplatin IC20, at 0.5 µM",-5.35%
same,inhibition,[17]; at 0.5 µM,6.99% (inactive)
same,inhibition,"[17]; cisplatin combination, at 0.5 µM",12.1%
same,inhibition,"[17]; cisplatin combination, at 5 µM",-28.4%
same,inhibition,"[17]; measured here: BGB IC40 combination 0.05 uM, at 0.05 µM",25.7%
same,inhibition,"[17]; single agent, at 5 µM",8.51%
same,inhibition,[18]; at 0.5 µM,9.1% (inactive)
same,inhibition,"[18]; cisplatin combo, at 5 µM",13.6%
same,inhibition,"[18]; measured here: BGB IC40 combination, at 0.05 µM",7.76%
same,inhibition,[18]; [24],29.4%
same,inhibition,"[18]; single agent, at 5 µM",-9.79%
same,inhibition,[19]; at 0.5 µM,-15.9% (inactive)
same,inhibition,[19]; [22],-14.4%
same,inhibition,[19]; [23],-16.7%
same,inhibition,"[19]; single agent, at 0.05 µM",17.7%
same,inhibition,"[19]; single agent, at 5 µM",-14.1%
COc1cc(C[C@@H](CO)[C@H](CO)Cc2ccc(O)c(OC)c2)ccc1O,outcome,[4],inactive
same,outcome,[1],inactive
same,outcome,[2],inactive
same,outcome,[3],inactive
Nc1nc(Cl)nc2c1ncn2[C@H]1C[C@H](O)[C@@H](CO)O1,AC50,[4],0.833 µM (active)
same,outcome,[2],inactive
same,outcome,[3],inactive
same,viability,"[20]; at 0.000305 µM, OCI-C5x cells, with rucaparib 10 µM, 100% = cells with rucaparib alone",104% (inactive)
same,viability,"[20]; at 0.000305 µM, OCI-C5x cells, without rucaparib",113% (inactive)
same,viability,"[20]; at 0.000305 µM, OCI-P5x cells, with rucaparib 20 µM, 100% = cells with rucaparib alone",106% (inactive)
same,viability,"[20]; at 0.000305 µM, OCI-P5x cells, without rucaparib",108% (inactive)
same,viability,"[20]; at 0.00122 µM, OCI-C5x cells, with rucaparib 10 µM, 100% = cells with rucaparib alone",101% (inactive)
same,viability,"[20]; at 0.00122 µM, OCI-C5x cells, without rucaparib",115% (inactive)
same,viability,"[20]; at 0.00122 µM, OCI-P5x cells, with rucaparib 20 µM, 100% = cells with rucaparib alone",108% (inactive)
same,viability,"[20]; at 0.00122 µM, OCI-P5x cells, without rucaparib",110% (inactive)
same,viability,"[20]; at 0.00488 µM, OCI-C5x cells, with rucaparib 10 µM, 100% = cells with rucaparib alone",96% (active)
same,viability,"[20]; at 0.00488 µM, OCI-C5x cells, without rucaparib",113% (inactive)
same,viability,"[20]; at 0.00488 µM, OCI-P5x cells, with rucaparib 20 µM, 100% = cells with rucaparib alone",106% (inactive)
same,viability,"[20]; at 0.00488 µM, OCI-P5x cells, without rucaparib",106% (inactive)
same,viability,"[20]; at 0.0195 µM, OCI-C5x cells, with rucaparib 10 µM, 100% = cells with rucaparib alone",111% (inactive)
same,viability,"[20]; at 0.0195 µM, OCI-C5x cells, without rucaparib",111% (inactive)
same,viability,"[20]; at 0.0195 µM, OCI-P5x cells, with rucaparib 20 µM, 100% = cells with rucaparib alone",108% (inactive)
same,viability,"[20]; at 0.0195 µM, OCI-P5x cells, without rucaparib",91.4% (active)
same,viability,"[20]; at 0.0781 µM, OCI-C5x cells, with rucaparib 10 µM, 100% = cells with rucaparib alone",105% (inactive)
same,viability,"[20]; at 0.0781 µM, OCI-C5x cells, without rucaparib",109% (inactive)
same,viability,"[20]; at 0.0781 µM, OCI-P5x cells, with rucaparib 20 µM, 100% = cells with rucaparib alone",107% (inactive)
same,viability,"[20]; at 0.0781 µM, OCI-P5x cells, without rucaparib",76.7% (active)
same,viability,"[20]; at 0.313 µM, OCI-C5x cells, with rucaparib 10 µM, 100% = cells with rucaparib alone",112% (inactive)
same,viability,"[20]; at 0.313 µM, OCI-C5x cells, without rucaparib",95.6% (active)
same,viability,"[20]; at 0.313 µM, OCI-P5x cells, with rucaparib 20 µM, 100% = cells with rucaparib alone",88.9% (active)
same,viability,"[20]; at 0.313 µM, OCI-P5x cells, without rucaparib",50.8% (active)
same,viability,"[20]; at 1.25 µM, OCI-C5x cells, with rucaparib 10 µM, 100% = cells with rucaparib alone",95.8% (active)
same,viability,"[20]; at 1.25 µM, OCI-C5x cells, without rucaparib",94.4% (active)
same,viability,"[20]; at 1.25 µM, OCI-P5x cells, with rucaparib 20 µM, 100% = cells with rucaparib alone",50.8% (active)
same,viability,"[20]; at 1.25 µM, OCI-P5x cells, without rucaparib",37% (active)
same,viability,"[20]; at 5 µM, OCI-C5x cells, with rucaparib 10 µM, 100% = cells with rucaparib alone",72.5% (active)
same,viability,"[20]; at 5 µM, OCI-C5x cells, without rucaparib",54.1% (active)
same,viability,"[20]; at 5 µM, OCI-P5x cells, with rucaparib 20 µM, 100% = cells with rucaparib alone",35.7% (active)
same,viability,"[20]; at 5 µM, OCI-P5x cells, without rucaparib",18.1% (active)
